Laboratory results taken from PubChem BioAssay (EPA / NIEHS).
Several values for one entry are separate records, joined by “and”; a condition that tells them apart may be missing. Identical values can stand only once. Some compounds were tested as several samples or in several runs, with calls that do not always agree. Activity calls are given as the source filed them. The calls were made as follows: active = hit-call score of the fitted dose curve at least 0.9, where 1 is the maximum; inactive = score below 0.9.

Legend:
[1] = BSK_CASM3C_SRB: Viability Assessment in the BioMAP Diversity Plus: CASM3C Assay (AID 2283050); details: primary human coronary artery smooth muscle cells;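 also: total protein by SRB staining as cytotoxicity measure in parallel cultures; cells exposed to compound for 24 h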
[2] = read-out: Thrombomodulin, THBD (gene 7056); test: BSK_CASM3C_Thrombomodulin: BioMAP Diversity Plus: CASM3C Assay for Thrombomodulin Biomarker Activity (AID 2283051); details: primary human coronary artery smooth muscle cells; actives raise or lower the signal;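 also: thrombomodulin protein level measured by ELISA 24 h after dosing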
[3] = read-out: Tissue Factor, F3 (gene 2152); test: BSK_CASM3C_TissueFactor: BioMAP Diversity Plus: CASM3C Assay for Tissue Factor Biomarker Activity (AID 2283052); details: primary human coronary artery smooth muscle cells; actives raise or lower the signal;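 also: cell surface tissue factor protein level read by ELISA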
[4] = read-out: Interferon-gamma inducible Protein 10 (IP10), CXCL10 (gene 3627); test: BSK_hDFCGF_IP10: BioMAP Diversity Plus: hDFCGF Assay for Interferon-gamma inducible Protein 10 (IP10) Biomarker Activity (AID 2283053); details: primary human foreskin fibroblasts; actives raise or lower the signal
Method in brief: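 ELISA read-out of IP-10 (CXCL10) from primary human skin fibroblasts, 24 h after compound addition. Gain or loss of signal versus DMSO baseline, bidirectional curve fitting.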

[5] = read-out: Urokinase-type plasminogen activator receptor (uPAR), PLAUR (gene 5329); test: BSK_CASM3C_uPAR: BioMAP Diversity Plus: CASM3C Assay for Urokinase-type plasminogen activator receptor (uPAR) Biomarker Activity (AID 2283054); details: primary human coronary artery smooth muscle cells; actives raise or lower the signal;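 also: cell-surface uPAR protein level quantified by ELISA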
[6] = read-out: Vascular cell adhesion molecule 1 (VCAM1), VCAM1 (gene 7412); test: BSK_CASM3C_VCAM1: BioMAP Diversity Plus: CASM3C Assay for Vascular cell adhesion molecule 1 (VCAM1) Biomarker Activity (AID 2283055); details: primary human coronary artery smooth muscle cells; actives raise or lower the signal;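 also: VCAM-1 protein level quantified by ELISA on the cells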
[7] = read-out: Collagen III, COL3A1 (gene 1281); test: BSK_hDFCGF_CollagenIII: BioMAP Diversity Plus: hDFCGF Assay for Collagen III Biomarker Activity (AID 2283056); details: primary human foreskin fibroblasts; actives raise or lower the signal
Method in brief: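 ELISA read-out of collagen III from human skin fibroblast cultures sampled 24 h post-dosing. Values were derived by bidirectional fitting relative to the DMSO vehicle control.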

[8] = read-out: Epidermal growth factor receptor (EGFR), EGFR (gene 1956); test: BSK_hDFCGF_EGFR: BioMAP Diversity Plus: hDFCGF Assay for Epidermal growth factor receptor (EGFR) Biomarker Activity (AID 2283057); details: primary human foreskin fibroblasts; actives raise or lower the signal
Method in brief: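 ELISA readout of EGFR on human dermal fibroblasts (primary foreskin cells), 24 h post-dosing; bidirectional curve fit vs DMSO baseline, gain or loss of signal scored.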

[9] = read-out: Interleukin-8 (IL8), CXCL8 (gene 3576); test: BSK_hDFCGF_IL8: BioMAP Diversity Plus: hDFCGF Assay for Interleukin-8 (IL8) Biomarker Activity (AID 2283058); details: primary human foreskin fibroblasts; actives raise or lower the signal
Method in brief: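 Cells used are human skin primary fibroblasts. Chemical is added, cultures run 24 h, then IL-8 is quantified by ELISA, and gain or loss versus DMSO control is fitted in both directions.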

[10] = BSK_hDFCGF_Proliferation: Cell Proliferation Assessment in the BioMAP Diversity Plus: hDFCGF Assay (AID 2283059); details: primary human foreskin fibroblasts;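 also: curves fitted for both rise and fall of signal versus DMSO baseline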
Method in brief: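 Primary human foreskin fibroblasts, sub-confluent; […]; 10% TCA fix, 0.1% SRB stain, A560 total protein. Gain/loss fitted bidirectionally vs DMSO control.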

[11] = read-out: Macrophage colony-stimulating factor (MCSF), CSF1 (gene 1435); test: BSK_hDFCGF_MCSF: BioMAP Diversity Plus: hDFCGF Assay for Macrophage colony-stimulating factor (MCSF) Biomarker Activity (AID 2283060); details: primary human foreskin fibroblasts; actives raise or lower the signal
Method in brief: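 Primary human foreskin fibroblasts dosed with chemical; 24 h later, M-CSF quantified by ELISA; curves fitted in both directions vs DMSO negative control.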

[12] = BSK_hDFCGF_SRB: Viability Assessment in the BioMAP Diversity Plus: hDFCGF Assay (AID 2283061); details: primary human foreskin fibroblasts;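 also: cells exposed to compound for 24 h before the read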
Method in brief: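 Readout is SRB absorbance at 560 nm, reflecting total protein in parallel cultures of human foreskin fibroblasts harvested 24 h after chemical dosing. Activity was fitted bidirectionally relative to DMSO.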

[13] = read-out: TIMP metallopeptidase inhibitor 1 (TIMP1), TIMP1 (gene 7076); test: BSK_hDFCGF_TIMP1: BioMAP Diversity Plus: hDFCGF Assay for TIMP metallopeptidase inhibitor 1 (TIMP1) Biomarker Activity (AID 2283062); details: primary human foreskin fibroblasts; actives raise or lower the signal
Method in brief: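 Human skin fibroblasts (primary), hDFCGF system; compound exposure 24 h; TIMP-1 by ELISA; bidirectional fit vs DMSO negative control; overt cytotoxicity by SRB in parallel wells.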

[14] = read-out: Monokine induced gamma interferon (MIG), CXCL9 (gene 4283); test: BSK_hDFCGF_MIG: BioMAP Diversity Plus: hDFCGF Assay for Monokine induced gamma interferon (MIG) Biomarker Activity (AID 2283063); details: primary human foreskin fibroblasts; actives raise or lower the signal
Method in brief: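 Chemicals were added to primary human foreskin fibroblast cultures, which were sampled 24 h later. MIG levels were then quantified by ELISA and responses fitted in both directions relative to DMSO.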

[15] = read-out: Matrix Metallopeptidase 1 (MMP1), MMP1 (gene 4312); test: BSK_hDFCGF_MMP1: BioMAP Diversity Plus: hDFCGF Assay for Matrix Metallopeptidase 1 (MMP1) Biomarker Activity (AID 2283064); details: primary human foreskin fibroblasts; actives raise or lower the signal
Method in brief: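 ELISA read-out of MMP1 from human foreskin fibroblasts (primary skin cells), 24 h post-dose. Gain or loss of signal was fitted bidirectionally versus DMSO negative control; cytotoxicity was checked by SRB in parallel cultures.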

[16] = read-out: Vascular cell adhesion molecule 1 (VCAM1), VCAM1 (gene 7412); test: BSK_hDFCGF_VCAM1: BioMAP Diversity Plus: hDFCGF Assay for Vascular cell adhesion molecule 1 (VCAM1) Biomarker Activity (AID 2283065); details: primary human foreskin fibroblasts; actives raise or lower the signal;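 as to AC50: VCAM-1 protein level quantified by ELISA after 24 h chemical exposure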
Method in brief: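 Human foreskin fibroblast primary cells, chemical exposure 24 h; VCAM-1 by ELISA; bidirectional fit, DMSO = negative control/baseline.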

[17] = read-out: Plasminogen activator inhibitor-1 (PAI1), SERPINE1 (gene 5054); test: BSK_hDFCGF_PAI1: BioMAP Diversity Plus: hDFCGF Assay for Plasminogen activator inhibitor-1 (PAI1) Biomarker Activity (AID 2283066); details: primary human foreskin fibroblasts; actives raise or lower the signal
Method in brief: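 ELISA readout of PAI-1 from primary human skin fibroblast cultures, 24 h after compound addition. Gain or loss of signal was fitted bidirectionally against DMSO baseline.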

[18] = read-out: Intercellular Adhesion Molecule 1 (ICAM1), ICAM1 (gene 3383); test: BSK_KF3CT_ICAM1: BioMAP Diversity Plus: KF3CT Assay for Intercellular Adhesion Molecule 1 (ICAM1) Biomarker Activity (AID 2283067); details: primary human keratinocytes with fibroblasts; actives raise or lower the signal
Method in brief: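 ICAM-1 levels are measured by ELISA 24 h after dosing a primary human co-culture of keratinocytes and foreskin fibroblasts. Activity in either direction is fitted relative to DMSO vehicle.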

[19] = BSK_KF3CT_SRB: Viability Assessment in the BioMAP Diversity Plus: KF3CT Assay (AID 2283069); details: primary human keratinocytes with fibroblasts;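 also: total protein by sulforhodamine B staining as a cytotoxicity measure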
Method in brief: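 SRB read-out at 560 nm (0.1% stain, TCA-fixed cells) gauges overt cytotoxicity in a human skin keratinocyte–fibroblast co-culture 24 h post-dosing. Signal change was fitted bidirectionally relative to DMSO control.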

[20] = read-out: Interferon-gamma inducible Protein 10 (IP10), CXCL10 (gene 3627); test: BSK_KF3CT_IP10: BioMAP Diversity Plus: KF3CT Assay for Interferon-gamma inducible Protein 10 (IP10) Biomarker Activity (AID 2283068); details: primary human keratinocytes with fibroblasts; actives raise or lower the signal
Method in brief: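 In a primary skin co-culture of keratinocytes and fibroblasts, IP-10 is quantified by ELISA at 24 h after dosing. SRB staining of parallel wells monitors overt toxicity. Curves are fitted both directions against DMSO.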

Measured: AC50

Cc1ccc(O)c(-n2nc3ccccc3n2)c1
not listed: [20]
inactive: all other assays above

OCC(F)(F)C(F)(F)C(F)(F)CO
not listed: [20]
inactive: all other assays above

OCC(F)(F)C(F)(F)C(F)(F)C(F)(F)C(F)(F)C(F)(F)CO
not listed: [15]
inactive: all other assays above

O=C1c2c(O)ccc(Nc3ccc(CCO)cc3)c2C(=O)c2c([N+](=O)[O-])ccc(O)c21
active: [1] 4.72 µM | [2] 20 µM | [4] 20 µM | [7] 20 µM | [10] 10.4 µM | [11] 8.52 µM | [12] 20 µM | [13] 20 µM | [14] 29.5 µM | [16] 9.03 µM | [18] 15.2 µM
inactive: [3] | [5] | [6] | [8] | [9] | [15] | [17] | [19]

OCCCC(F)(F)C(F)(F)C(F)(F)C(F)(F)C(F)(F)C(F)(F)C(F)(F)C(F)(F)F
inactive: [2] | [3]
active: [1] 32 µM and 48.6 µM | [2] 7.67 µM | [3] 25.4 µM | [4] 9.54 µM and 7.81 µM | [5] 46.1 µM and 51.2 µM | [6] 37.4 µM and 30 µM | [7] 10.7 µM and 9.75 µM | [8] 3.16 µM and 3.2 µM | [9] 15.9 µM and 12 µM | [10] 3.28 µM and 4.77 µM | [11] 8.04 µM and 6.66 µM | [12] 9.4 µM and 6.19 µM | [13] 9.8 µM and 11.3 µM | [14] 12.5 µM and 12 µM | [16] 9.41 µM and 6.1 µM | [17] 6.66 µM and 5.89 µM | [18] 12.8 µM and 11.7 µM | [20] 12.8 µM and 9.49 µM | [19] 8.92 µM and 10.7 µM
